“And” between values parts separate entries of the source, which are not always exact repeats. Equal entries are not always repeated. Results filed as inconclusive are left out. For some of these results: Potency and affinity values are given separately. The source made the active and inactive calls. Unless noted, how the calls were made is not given here.
Experiments:
[1] = blockers of polyQ-driven CASP3 activation – cell-based (AID 1583); details: polyglutamine-induced caspase-3 activation, cell assay; stronger effect = higher value;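 tested at 10 µM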
[2] = yeast 75Q aggregation reduction – 75Q-TubU reporter (AID 1593); details: Yeast 75Q polyglutamine aggregation reporter
[3] = restoration of touch response, mutant HTT neurons – whole organism, C. elegans mechanosensory neurons, N-terminal huntingtin (AID 1599); details: C. elegans polyQ-huntingtin mechanosensory neurons, stronger effect = higher value
[4] = blockers of cytochrome c efflux from mitochondria – biochemical, purified mitochondria (AID 1603); details: stronger effect = lower value;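 further: mouse liver mitochondria challenged with calcium chloride; signal normalized to the plate average as 100%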
[5] = polyglutamine aggregate formation blockers (AID 1604); details: polyglutamine-induced protein aggregation inhibition assay; stronger effect = higher value; tested at 2.5 µM
[6] = glutamate transport activators, MN-1 cells, MN-1 cell line (AID 1612); details: MN-1 motor neuron cells, stronger effect = higher value;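 further: tested at 1 µM final; 0% = mean of DMSO vehicle wells on each plate; positive means more glutamate uptake than control and negative means less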
[7] = GFP-Q80 aggregate reduction, neuronal-like cells, cell-based, NGF-treated PC12, GFPQ80 (AID 1614); details: PC12 NGF-treated GFP-polyQ80 inclusion reduction;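 further: lower means fewer inclusions and 0 means no inclusions at all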
[8] = 75Q-TubH aggregate inhibition, S. cerevisiae, yeast (AID 1616); details: S. cerevisiae 75Q-TubH polyglutamine aggregation suppression; stronger effect = higher value
[9] = compounds altering circadian rhythm period length – cell-based, LOPAC library, luminescence reporter (AID 2774); details: circadian reporter cells, at 7 µM, actives lie on both sides;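 further: values are relative to mean of DMSO wells on each plate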
[10] = target: ATP-dependent translocase ABCB1 (Homo sapiens) (UniProt P08183); test: P-glycoprotein substrate transport blockade – cell-based (AID 377; in the data active means fluorescence slope change above about 50%); details: MDR1-expressing cells, fluorescent substrate accumulation slope; stronger effect = higher value; concentration not given here
[11] = compounds altering viability of human ES cells (AID 493140); details: human embryonic stem cell survival screen; stronger effect = higher value;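 further: cells exposed to compounds for four days before counting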

Sequence of ATP-dependent translocase ABCB1 (Homo sapiens) (P08183 whole entry, looked up): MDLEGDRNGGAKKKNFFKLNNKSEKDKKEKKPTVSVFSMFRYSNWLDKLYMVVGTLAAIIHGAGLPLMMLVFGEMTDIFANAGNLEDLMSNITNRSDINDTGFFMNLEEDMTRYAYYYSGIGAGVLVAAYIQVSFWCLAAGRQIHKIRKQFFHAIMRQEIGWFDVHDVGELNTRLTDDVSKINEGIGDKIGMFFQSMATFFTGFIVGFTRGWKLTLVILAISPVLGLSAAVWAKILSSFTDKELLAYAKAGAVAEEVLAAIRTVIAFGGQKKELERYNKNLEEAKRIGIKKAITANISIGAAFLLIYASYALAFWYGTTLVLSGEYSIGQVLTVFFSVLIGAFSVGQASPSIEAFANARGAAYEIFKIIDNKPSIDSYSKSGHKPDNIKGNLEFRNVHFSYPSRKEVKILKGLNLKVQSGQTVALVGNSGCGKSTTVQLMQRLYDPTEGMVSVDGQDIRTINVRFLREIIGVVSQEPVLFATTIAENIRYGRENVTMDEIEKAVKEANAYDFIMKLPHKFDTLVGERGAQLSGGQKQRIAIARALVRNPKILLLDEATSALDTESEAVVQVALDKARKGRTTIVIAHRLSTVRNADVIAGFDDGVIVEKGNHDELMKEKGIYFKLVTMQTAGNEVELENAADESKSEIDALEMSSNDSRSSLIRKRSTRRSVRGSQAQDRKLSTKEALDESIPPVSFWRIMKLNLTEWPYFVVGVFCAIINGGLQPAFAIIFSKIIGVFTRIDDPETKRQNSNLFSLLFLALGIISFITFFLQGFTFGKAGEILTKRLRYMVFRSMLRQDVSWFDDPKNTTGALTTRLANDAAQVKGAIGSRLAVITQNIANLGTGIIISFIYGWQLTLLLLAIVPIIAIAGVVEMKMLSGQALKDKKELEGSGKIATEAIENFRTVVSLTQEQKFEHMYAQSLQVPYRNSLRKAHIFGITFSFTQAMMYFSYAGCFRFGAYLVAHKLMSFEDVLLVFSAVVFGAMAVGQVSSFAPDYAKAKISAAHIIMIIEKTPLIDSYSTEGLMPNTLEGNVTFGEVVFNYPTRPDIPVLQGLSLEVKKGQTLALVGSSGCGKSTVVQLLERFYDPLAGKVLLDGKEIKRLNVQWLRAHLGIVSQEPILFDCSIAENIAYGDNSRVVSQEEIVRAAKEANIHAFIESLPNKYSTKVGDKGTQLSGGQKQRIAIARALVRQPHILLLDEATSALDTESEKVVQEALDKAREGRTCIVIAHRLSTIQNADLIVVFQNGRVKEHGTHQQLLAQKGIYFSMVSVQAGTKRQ

| SMILES | inhibition [1] | score [2] | rescue above control [3] | cytochrome c release ratio [4] | inhibition of aggregation [5] | glutamate uptake change [6] | inclusion score [7] | aggregation suppression score [8] | period change [9] | fluorescence slope change [10] | survival [11] |
| --- | --- | --- | --- | --- | --- | --- | --- | --- | --- | --- | --- |
| CCCOc1ccc2nc(NC(=O)OC)[nH]c2c1 | 0.98% | 1.01 | 0 | 0.9 | 22.1% | -36.6% | 2 | 0.918 |  |  |  |
| O=C1c2cccc(O)c2C(=O)c2c(O)cccc21 | -36.4% | -0.3 | -2 | 1.21 | 58.9% | -10.8% | 2 | 0.219 |  |  |  |
| N=C(N)N | 11.9% | 0.82 | -2.24 | 0.89 | 73.1% | 5.8% | 2 | 0.901 |  |  |  |
| COc1ccc(C2C(=O)c3ccccc3C2=O)cc1 | 2.6% | 0.47 | -9.34 | 1.11 | 79.6% | -8.78% | 2 | 0.401 |  |  |  |
| CC(=O)Oc1cccc(O)c1 | -9.3% | 1.19 | 8.59 | 0.86 | -34.2% | -3.14% | 2 | 0.901 |  |  |  |
| COc1ccc(CN(CCN(C)C)c2ncccn2)cc1 | 10.6% | 1.36 | 1.69 | 1.27 | 22.2% | -15.6% | 2 | 1.43 |  |  |  |
| S=P(N1CC1)(N1CC1)N1CC1 | 8.19% | 0.94 | -0.95 | 0.82 | 63.2% | 2.63% | 1.5 | 0.449 |  |  |  |
| O=C(O)CCCCC1CCSS1 (stereo not drawn) | -33.9% | 0.61 | 2.24 | 0.89 | 39.2% | -7.39% | 2 | 0.186 |  |  |  |
| O=C(O)c1cc(=O)c2ccccc2o1 | 6.16% | 1.58 | -0.59 | 0.94 | 87.2% | 2.44% | 2 | 1.45 |  |  |  |
| O=C(O)P(=O)(O)O | -16.3% | 1.28 | 9.34 | 0.68 | 30.6% | -1.79% | 2 | 1.5 |  |  |  |
| O=C(N[C@H](CO)[C@H](O)c1ccc([N+](=O)[O-])cc1)C(Cl)Cl | -3.82% | 1 | -3.71 | 0.72 | 55% | 7.27% | 2 | 1.2 |  |  |  |
| CNC[C@H](O)c1cccc(O)c1 | -27.4% | 1.21 | -6.19 | 0.84 | 47.4% | 3.44% | 2 | 1.2 | -0.48 h (inactive) |  |  |
| Cc1cc(=O)[nH]c(=S)[nH]1 | -32.8% | 1.08 | -4.23 | 0.82 | 69.4% | 14.6% | 2 | 1.02 |  |  |  |
| NS(=O)(=O)c1cc2c(cc1Cl)NC(C1CC3C=CC1C3)NS2(=O)=O (stereo not drawn) | 13% | 0.98 | 1.81 | 1.07 | 5.88% | 1.35% | 2 | 0.424 | 0.225 h (inactive) |  |  |
| CCC(=O)c1c(O)cc(O)cc1O | 6.37% | 0.94 | -3.67 | 1.29 | 38.9% | -10.7% | 2 | 1.29 |  |  |  |
| O=c1cc(CO)occ1O | 12% | 1.29 | 10.1 | 0.94 | 21.8% | 5.22% | 2 | 1.36 |  |  |  |
| NC(=O)c1ncn([C@@H]2O[C@H](CO)[C@@H](O)[C@H]2O)n1 | 21% | 1.56 | -2.31 | 1.02 | 21.6% | 14.1% | 1.5 | 1.25 | 0.065 h (inactive) |  |  |
| O=C(CCBr)N1CCN(C(=O)CCBr)CC1 | -31.6% | 0.93 | 9.78 | 0.86 | 52.8% | 17.8% | 2 | 0.931 |  |  |  |
| CC1(C)S[C@@H]2[C@H](NC(=O)C(C(=O)O)c3ccccc3)C(=O)N2[C@H]1C(=O)O (stereo partly drawn) | 9.67% | 1.9 | -7.2 | 0.95 | 60.9% | 7.16% | 2 | 1.65 |  |  |  |
| O=C(O)c1ccccc1O | 11.5% | 0.77 | -5.04 | 0.97 | 56.1% | 15.9% | 2 | 0.863 |  |  |  |
| CCCCC1C(=O)N(c2ccccc2)N(c2ccccc2)C1=O | 9.66% | 0.64 | 2.39 | 0.96 | 76% | -15.3% | 2 | 0.296 | 0.01 h (inactive) |  |  |
| Nc1ccc(C(=O)O)cc1 | 2.66% | 1.16 | -2.5 | 0.9 | 72.2% | 15.6% | 2 | 1.25 |  |  |  |
| NC(=O)c1ncn([C@@H]2O[C@H](CO)[C@@H](O)[C@H]2O)c1O | 7.18% | 1.36 | -8.77 | 0.91 | 49% | 20.3% | 2 | 0.757 | -0.05 h (inactive) |  |  |
| NC(=O)c1ccccc1O | -13.1% | 1.55 | 9.08 | 0.7 | 78.1% | 8.07% | 2 | 1.02 |  |  |  |

| SMILES | inhibition [1] | score [2] | rescue above control [3] | cytochrome c release ratio [4] | inhibition of aggregation [5] | glutamate uptake change [6] | inclusion score [7] | aggregation suppression score [8] | period change [9] | fluorescence slope change [10] | survival [11] |
| --- | --- | --- | --- | --- | --- | --- | --- | --- | --- | --- | --- |
| Cn1c(=O)c2c(ncn2C)n(C)c1=O | 5.72% | 1.32 | 4.29 | 1.5 | 74.9% | -3.95% | 2 | 1.18 | 0.03 h (inactive) |  |  |
| C=CCc1ccc(O)c(OC)c1 | -5.5% | 1.31 | 11.4 | 1.29 | 81.4% | -8.45% | 2 | 1.76 |  |  |  |
| Cc1c(C(N)=O)cc([N+](=O)[O-])cc1[N+](=O)[O-] | -1.96% | 1.25 | 5.37 | 1.17 | 82.7% | -10.4% | 2 | 0.968 |  |  |  |
| CN1CCC(=C2c3ccccc3CC(=O)c3sccc32)CC1 | 9.78% | 1.65 | 1.84 | 1.14 | 57.6% | 0.39% | 2 | 1.2 | -0.04 h (inactive) | 20.2% (inactive) | 5.83 (inactive) |
| CCn1cc(C(=O)O)c(=O)c2cc(F)c(N3CCNC(C)C3)c(F)c21 (stereo not drawn) | -6.75% | 1.15 | 3.68 | 1.13 | 80.3% | -4.22% | 2 | 1.06 | -0.015 h (inactive) |  | 17.1 (inactive) |
| N[C@@H](Cc1ccc(O)c(O)c1)C(=O)O | -16.6% | 1.55 | 6.71 | 0.96 | 83.3% | -2.7% | 2 | 1.67 | 0.105 h (inactive) |  | 9.67 (inactive) |
| Cc1cc(C(C)(C)C)cc(C)c1CC1=NCCN1 | 23.6% | 1.63 | -3.36 | 1.05 | 63.4% | 16.9% | 2 | 1.86 | 0.03 h (inactive) | 26.6% (inactive) | 6.75 (inactive) |
| CN(C)CCOC(=O)COc1ccc(Cl)cc1 | 6.84% | 1.08 | -6.72 | 0.96 | 83.1% | -7.05% | 2 | 1.56 | -0.09 h (inactive) | -15.2% (inactive) | 8.75 (inactive) |
| Cc1cc(C(C)(C)C)c(O)c(C)c1CC1=NCCN1 | -9.11% | 1.29 | 2.64 | 0.88 | 6.98% | -22.6% | 2 | 1.13 | -0.09 h (inactive) | 75.3% (active) | 18.8 (inactive) |
| CCC1(C)CC(=O)NC1=O (stereo not drawn) | 3.06% | 1.25 | 1.02 | 1.3 | 4.76% | -2.95% | 2 | 1.06 | 0.01 h (inactive) |  | 28.8 (inactive) |
| CCO/C([O-])=N/c1c[n+](N2CCOCC2)no1 | -3.16% | 1.13 | 3.21 | 0.83 | 36.6% | 3.92% | 2 | 1.23 | 0.065 h (inactive) |  | 4.75 (inactive) |
| CS(=O)(=O)Nc1ccc([N+](=O)[O-])cc1Oc1ccccc1 | 6.83% | 0.85 | 3.29 | 3.47 | 42.5% | -10.7% | 2 | 0.728 | 0.17 h (inactive) | 50.2% (active) | 16.8 (inactive) |
| NNc1nncc2ccccc12 | 24% | 1.45 | -2.16 | 0.9 | -30.3% | 4.84% | 2 | 1.4 | 0.12 h (inactive) | 71.4% (active) | 18.2 (inactive) |
| O=C(O)c1cccnc1Nc1cccc(C(F)(F)F)c1 | 18.6% | -0.01 | 7.18 | 0.87 | -18.2% | 6.09% | 1 | 0.0604 | 0.085 h (inactive) |  | 22.6 (inactive) |
| Cc1cccc(C)c1OCC(C)N (stereo not drawn) | -1.28% | 1.39 | 0.83 | 0.86 | 45.1% | 6.77% | 2 | 1.44 | 0.025 h (inactive) | 24.1% (inactive) | 21.7 (inactive) |
| O=C1NCC2(CCN(CCc3ccccc3)CC2)O1 | -2.12% | 1.22 | -3.96 | 1.11 | 88.9% | -8.17% | 2 | 1.64 | 0 h (inactive) | 54.1% (active) | 18.8 (inactive) |
| Nc1ccc(S(=O)(=O)Nc2ccnn2-c2ccccc2)cc1 | -0.92% | 1.43 | -6.57 | 0.99 | 4.55% | 16.6% | 2 | 0.956 | 0.065 h (inactive) |  | 28 (inactive) |
| O=C(O)CCCCCCCC(=O)O | -26.7% | 1.02 | 10.4 | 1.16 | 79.6% | 4.35% | 2 | 0.919 | 0.115 h (inactive) |  |  |
| CC(=O)OCC1=C(C(=O)O)N2C(=O)[C@@H](NC(=O)Cc3cccs3)[C@H]2SC1 | 11.1% | 1.29 | -1.7 | 0.78 | -17.5% | 0.12% | 2 | 1.47 | 0.04 h (inactive) | 2.1% (inactive) | 7.08 (inactive) |
| C=CCc1ccccc1OCC(O)CNC(C)C (stereo not drawn) | 3.86% | 1.39 | 6.88 | 1.44 | 14.3% | -6.27% | 2 | 1.42 | 0.15 h (inactive) | 80.3% (active) | 7.25 (inactive) |
| CN(C)C(=O)Oc1cccc([N+](C)(C)C)c1 | 15.7% and 16.9% | 1.16 and 1.39 | 10.4 and -12.8 | 0.9 and 1.01 | 74.6% and 38% | -18.8% and 13.6% | 2 | 0.695 and 1.29 | 0.06 h (inactive) |  | 12.1 (inactive) |
| CN(C)[C@@H]1C(=O)C(C(N)=O)=C(O)[C@@]2(O)C(=O)C3=C(O)c4c(O)ccc(Cl)c4[C@@H](O)[C@H]3C[C@@H]12 | 13.2% | 0.8 | 0 | 2.6 | 27.8% | 0.55% | 0 | 0.533 | 0.065 h (inactive) | 2.1% (inactive) | 2.92 (inactive) |
| CCN(CC)CCNC(=O)c1cc(Cl)c(N)cc1OC | -5.58% | 1.42 | -6.22 | 1.15 | 25.8% | -0.01% | 2 | 1.2 | -0.015 h (inactive) | 27.9% (inactive) | 14.7 (inactive) |
